Results: PubChem BioAssay (NCATS)
Unmarked numbers belong to inactive results. Activity calls are given as the source filed them. Calls follow the shape of the dose curve; as a rule, active = well fitted curve in the direction sought with a large enough effect; inconclusive = small, poorly fitted or top-dose-only effect, or another doubt; inactive = no such curve, though single readings can be large or run the other way.

Biological target: Thyrotropin receptor (Homo sapiens) (UniProt P16473)
Experiment: qHTS Assay for Antagonists of the Thyroid Stimulating Hormone Receptor (AID 488980); also: 0% is about no effect
Conditions: TSHR-expressing cells, cAMP antagonist read-out; series mostly up to 57.5 µM; activity, negative = inhibition: at the top concentration
Description: TSH is an alpha/beta heterodimeric glycoprotein hormone secreted from the anterior pituitary gland which belongs to the glycoprotein hormone family. The actions of TSH are mediated by a seven-transmembrane receptor, which upon TSH binding couples preferentially to the G-alpha (s) protein (Gs), resulting in activation of adenylate cyclase and increase in cyclic adenosine 3', 5' monophosphate (cAMP). The TSH receptor (THSR) is mainly expressed in thyroid follicular cells and regulates their growth and function. This cell based assay was conducted on a TSHR transfected HEK 293 cell line, measuring cAMP stimulation using antibody-based Homogeneous Time Resolved Fluorescence (HTRF).
Our goal is to identify small molecules that will inhibit (antagonize) the thyroid-stimulating hormone receptor (TSHR), a member of the 7 transmembrane-spanning receptor (7TMR) family of cell surface receptors. TSHR-mediated hyperthyroidism is important in thyroid pathology. The development of small molecule antagonists of TSHR may lead to therapeutic approaches for TSHR-mediated hyperthyroidism caused by constitutively activating mutations or stimulating auto-antibodies associated with Graves' disease. Graves' disease is the leading cause of hyperthyroidism and is caused by autoantibodies that stimulate TSHR (TsAbs) causing thyroid growth and unregulated overproduction of thyroid hormones and existing treatments have liabilities (agranulocytosis). In addition, TSHRs are known to be expressed in multiple extrathyroidal tissues including bone, brain, kidney, testis, fat and cells of the immune system but the role of the TSHR in these tissues is not clear. Therefore, TSHR antagonists/inverse agonists could be used as probes of extrathyroidal TSHR function. Finally, TSHR inverse agonists, which are a subclass of antagonists that inhibit agonist-independent (or basal or constitutive) TSHR signaling, could be used to inhibit TSH-independent signaling in patients with recurrent or metastatic thyroid cancer who are receiving thyroid hormone to suppress TSH.
An anti cAMP antibody contains a fluorescent cryptate tag (excitation 337 nm; emission 620 nm) and the acceptor is cAMP-d2 (excitation 620 nm; emission 665 nm). When antibody and cAMP-d2 interact and are excited by a 337 nm light, a FRET occurs resulting in emission at 665 nm. The assay is competition between cAMP-d2 and cAMP (from the cell lysate). The homogeneous protocol allows for one step dispense after stimulation that is automation friendly.
Step, Parameter, Value, Description
1, Cells, 3 uL, 2000 TSHR freshly harvested cells/well 1536 TC treated White solid bottom plate (Cells resuspended in 10 mM HEPES buffered HBSS and 70 uM RO 20-1724)
2, Compound, 23 nL, Libraries and controls
3, Compound, 1 uL, EC80 TSH (4 nM final)
5, Reagent, 2 uL, cAMP antibody diluted 1:20 in lysis buffer
6, Time, 30 minutes, Room temperature
7, Detector, HTRF settings, Viewlux

Thyrotropin receptor (Homo sapiens), sequence (P16473 whole entry, looked up): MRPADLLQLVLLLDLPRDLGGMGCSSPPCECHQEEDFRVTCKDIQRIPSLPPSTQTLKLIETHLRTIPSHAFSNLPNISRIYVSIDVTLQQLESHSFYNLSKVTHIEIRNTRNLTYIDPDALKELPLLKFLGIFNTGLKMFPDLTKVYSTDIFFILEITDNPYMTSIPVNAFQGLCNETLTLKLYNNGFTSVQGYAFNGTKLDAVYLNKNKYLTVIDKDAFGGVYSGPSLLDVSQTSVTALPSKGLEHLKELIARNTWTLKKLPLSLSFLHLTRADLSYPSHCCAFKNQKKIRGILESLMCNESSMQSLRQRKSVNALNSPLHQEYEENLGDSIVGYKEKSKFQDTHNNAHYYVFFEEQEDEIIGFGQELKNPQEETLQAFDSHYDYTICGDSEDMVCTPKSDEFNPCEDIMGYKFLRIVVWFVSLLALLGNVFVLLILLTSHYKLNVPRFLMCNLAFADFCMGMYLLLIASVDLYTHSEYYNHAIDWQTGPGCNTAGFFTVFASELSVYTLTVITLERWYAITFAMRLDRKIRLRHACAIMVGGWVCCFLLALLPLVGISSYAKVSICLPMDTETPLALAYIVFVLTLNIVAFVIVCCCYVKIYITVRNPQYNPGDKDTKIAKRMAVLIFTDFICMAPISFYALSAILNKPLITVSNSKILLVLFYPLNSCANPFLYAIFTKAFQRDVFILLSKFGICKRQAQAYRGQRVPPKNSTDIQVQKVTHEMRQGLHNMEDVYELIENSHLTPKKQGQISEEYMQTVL

COC1(C2=NCCN2)COc2ccccc2O1 (stereo not given) was tested. Which “activity, negative = inhibition” value did it give?
The value was 0.0313%.

With Cc1nc(N=Nc2ccc(C(=O)O)cc2)c(COP(=O)(O)O)c(C=O)c1O as the molecule, how does the “activity, negative = inhibition” value read?
The value was -1.53%.

CC(N)(Cc1ccc(O)cc1)C(=O)O (stereo not given) was tested. Which “activity, negative = inhibition” value did it give?
Its value is 0.877%.

How did the “activity, negative = inhibition” value turn out when O=C(O)C1=CCCNC1 was run?
The value was -1.62%.

Which outcome does the source give for CC(C)NC[C@H](O)COc1ccc(CC(N)=O)cc1 here?
Its outcome is “inactive”.

Which “activity, negative = inhibition” value does the source give for Cc1cccc(C(=O)NCN2CCN(c3ccccc3C#N)CC2)c1 here?
Its value is -2.35%.

NC(=O)CNCCC(c1ccccc1)c1ccccc1 was tested. Which “activity, negative = inhibition” value did it give?
The value was -1.34%.

Which “activity, negative = inhibition” value does the source give for C[C@@H](NCCc1ccc(O)cc1)[C@@H](O)c1ccc(O)cc1 here?
The value was 0.0892%.

With Cc1nc(N=Nc2ccc(S(=O)(=O)O)cc2S(=O)(=O)O)c(COP(=O)(O)O)c(C=O)c1O as the molecule, how does the “activity, negative = inhibition” value read?
Its value is -1.99%.

Which “activity, negative = inhibition” value does the source give for NC/C=C\C(=O)O here?
Its value is -2.08%.

With Cc1cccc(C)c1OCC(N)C(C)C (stereo not given) as the molecule, how does the “activity, negative = inhibition” value read?
The value was -0.29%.

COc1ccc2c(c1)c(CC(=O)O)c(C)n2Cc1ccc(Cl)cc1 was tested. Which “activity, negative = inhibition” value did it give?
Its value is -0.596%.

Which “activity, negative = inhibition” value does the source give for CSC(N)=NCCC[C@H](N)C(=O)O here?
Its value is -1.04%.

CC(C)(CO)Cc1cc(C(C)(C)C)c(O)c(C(C)(C)C)c1 was tested. Which “activity, negative = inhibition” value did it give?
Its value is -0.313%.

How did the “activity, negative = inhibition” value turn out when Nc1ccc(N2C(=O)c3ccccc3C2=O)c(Cl)c1 was run?
The value was -1.05%.

How did the “activity, negative = inhibition” value turn out when c1ccc2nc(C3=NCCN3)ccc2c1 was run?
The value was -0.923%.

Which “activity, negative = inhibition” value does the source give for OC[C@H]1O[C@@H](n2cnc3cncnc32)[C@H](O)[C@@H]1O here?
Its value is -1.06%.

Which “activity, negative = inhibition” value does the source give for Cc1nc2c(OCc3ccccc3)cccn2c1CC#N here?
Its value is -2.22%.

CC[C@@H]1Cc2cc(O)ccc2C2=C1c1ccc(O)cc1C[C@H]2CC was tested. Which “activity, negative = inhibition” value did it give?
Its value is -1.49%.

Which “activity, negative = inhibition” value does the source give for O=C(O)[C@H]1NCCC[C@H]1C(=O)O here?
Its value is 0.0391%.

With CC1C(=O)N(C)C(=O)c2nc[nH]c21 (stereo not given) as the molecule, how does the “activity, negative = inhibition” value read?
Its value is -1.37%.

With CCC1(O)CC2CN(CCc3c([nH]c4ccccc34)[C@@](C(=O)OC)(c3cc4c(cc3OC)N(C)C3[C@]45CCN4CC=C[C@@](CC)([C@@H](OC(C)=O)[C@]3(O)C(=O)OC)[C@H]45)C2)C1 (stereo not given in full) as the molecule, how does the “activity, negative = inhibition” value read?
Its value is -2.46%.

For CCCCC[C@H](CC(=O)NO)C(=O)N[C@H](C(=O)N1CCC[C@H]1CO)C(C)C, which “activity, negative = inhibition” value is on record?
The value was -2.2%.

With O=[N+]([O-])c1cccc2c(Br)[nH]nc12 as the molecule, how does the “activity, negative = inhibition” value read?
Its value is 0.176%.

NC1CCN(O)C1=O (stereo not given) was tested. Which “activity, negative = inhibition” value did it give?
The value was -2.69%.

How did the “activity, negative = inhibition” value turn out when CC(C)NCC(O)COc1ccc(CC(N)=O)cc1 (stereo not given) was run?
Its value is -1.29%.

O=C(O)C1=CCNCC1 was tested. Which “activity, negative = inhibition” value did it give?
The value was 0.049%.

With CC[N+](CC)(CC)CC(=O)Nc1c(C)cccc1C as the molecule, how does the “activity, negative = inhibition” value read?
The value was -1%.

For O=C(O)c1ccccc1Nc1ccccc1, which “activity, negative = inhibition” value is on record?
The value was -0.204%.

With C=CCN1CCc2c(cc(O)c(O)c2Br)[C@@H](c2ccccc2)C1 as the molecule, how does the “activity, negative = inhibition” value read?
Its value is -0.406%.

How did the “activity, negative = inhibition” value turn out when C=CC[C@H](N)C(=O)O was run?
Its value is -0.815%.

For NC(=O)c1ccccc1, which “activity, negative = inhibition” value is on record?
The value was -1.49%.

How did the “activity, negative = inhibition” value turn out when CC1CCN(CC[C@H]2CCCN2S(=O)(=O)c2cccc(O)c2)CC1 was run?
The value was -1.65%.

With Cc1cc2c(cc1Cl)N(C(=O)Nc1ccnc3ccccc13)CC2 as the molecule, how does the “activity, negative = inhibition” value read?
Its value is 0.409%.

C/C(=C\c1ccc(C(=O)O)cc1)c1ccc2c(c1)C(C)(C)CCC2(C)C was tested. Which “activity, negative = inhibition” value did it give?
Its value is -1.25%.

For CC#CCOC(=O)c1c(C)nc2sc3c(c2c1N)CCC(O)C3 (stereo not given), which “activity, negative = inhibition” value is on record?
The value was -2.02%.

Which “activity, negative = inhibition” value does the source give for CC(=O)NNC(=O)N1Cc2ccccc2Oc2ccc(Cl)cc21 here?
Its value is -0.556%.

With OCC1NCC(O)C(O)C1O (stereo not given) as the molecule, how does the “activity, negative = inhibition” value read?
Its value is -0.478%.

How did the “activity, negative = inhibition” value turn out when N=C(N)c1ccc(OCCCCCOc2ccc(C(=N)N)cc2)cc1 (tested in a mixture with another compound) was run?
The value was -0.887%.

N[C@H](C(=O)O)[C@H](O)C(=O)O was tested. Which “activity, negative = inhibition” value did it give?
The value was -0.258%.
